# Compound activity deposited in PubChem by several laboratories.
# The full list was thinned out, with hits kept by preference.
# GIRK2 activator: activators of NPY4-receptor-primed GIRK2 channels, summary, cell-based, HEK293, thallium flux; G protein-activated inward rectifier potassium channel 2 (Homo sapiens), P48051; HEK293 GIRK2/NPY4 cells, thallium flux fluorescence; activation (% efficacy), % for hits at 37.5 µM; 34,000 tested, under 10 active; AID 1259324, 2017;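 active means primary screen hit, no activity in plain HEK293 cells, and in GIRK2-only cells above 5% efficacy rising with concentration; inactive means the rest, including fluorescent compounds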;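 further: efficacy is normalized control-subtracted fluorescence 15 s after thallium addition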
# Target sequence (P48051 whole entry, looked up): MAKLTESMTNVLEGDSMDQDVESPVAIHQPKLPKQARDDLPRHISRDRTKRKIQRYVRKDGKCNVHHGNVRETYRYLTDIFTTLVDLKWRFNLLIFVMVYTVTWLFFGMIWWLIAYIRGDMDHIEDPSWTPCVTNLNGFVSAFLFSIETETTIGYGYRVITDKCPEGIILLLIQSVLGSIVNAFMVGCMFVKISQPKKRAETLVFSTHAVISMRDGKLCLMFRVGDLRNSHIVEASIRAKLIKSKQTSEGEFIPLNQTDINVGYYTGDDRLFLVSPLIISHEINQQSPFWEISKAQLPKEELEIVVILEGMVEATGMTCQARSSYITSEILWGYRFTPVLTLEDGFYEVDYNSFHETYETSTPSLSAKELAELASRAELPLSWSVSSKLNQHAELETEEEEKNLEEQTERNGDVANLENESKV
# GluA2 TARP mod: modulators of GluA2-stargazin AMPA receptor complexes, primary screen, cell-based, membrane potential dye; hit rate 3.5% among 40,000; AID 1259245, 2017; HEK293 GluA2+stargazin, membrane potential dye (FDSS), glutamate EC50; hits were called plate by plate, in both directions; calls only at 30 µM;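 active means any of four per-well response measures lying three or more SD from its plate-wide compound average, in either direction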
# * = called active by the depositor; i = inactive; nt = no result shown; + = active, no number.
SMILES,GIRK2 activator,GluA2 TARP mod
COc1ccc(S(=O)(=O)CC(=O)Nc2ccc3c(c2)C(=O)NC3=O)cc1,i,i
COc1ccc(NC(=O)C(C)Sc2nnnn2-c2ccc(OC)cc2)cc1 (stereo not given),nt,i
COc1cccc(C(CNC(=O)c2ccccc2Br)N2CCOCC2)c1 (stereo not given),i,i
Cc1ccc(C)c(S(=O)(=O)N2CCCN(CCn3cccn3)CC2)c1,i,i
Cc1ccc(-n2ncc3c(=O)n(NC(=O)c4ccc([N+](=O)[O-])cc4)cnc32)cc1,i,i
CC(C)C12C=CC(C)(CC1)C1C(=O)N(C)C(=O)C12 (stereo not given),i,nt
CCCCN1CC(c2nc3ccccc3n2Cc2ccc(Cl)cc2)CC1=O (stereo not given),nt,i
COc1ccccc1-n1c(C)c(C)n2c3c(=O)n(C)c(=O)n(C)c3nc12,i,i
Cn1ccc(C(=O)N2CCNC(=O)C2(C)C)n1,i,i
COc1ccc(-c2nnc3ccc(OCCNC(=O)NCc4ccccc4)nn23)cc1,i,+
Cc1cccc2sc(N(CCN3CCOCC3)C(=O)c3ccc([N+](=O)[O-])o3)nc12,i,+
CCOC(=O)CC(=O)CSc1cc(C)c(C#N)c2nc3ccccc3n12,i,i
Cn1cccc1CN(C(=O)c1ccccc1Br)C1CC1,i,nt
Cc1cc([N+](=O)[O-])ccc1NC(=O)c1ccc(=O)n(Cc2cccc(C(F)(F)F)c2)c1,i,+
O=C(Cn1cnc(-c2cccs2)cc1=O)NCCOc1ccc(-c2ccco2)nn1,i,+
CCCc1c(C(=O)Nc2cc(OC)ccc2OC)nnn1-c1ccccc1,i,i
COc1ccc(C(CNS(=O)(=O)c2ccc(Cl)cc2)N2CCN(C)CC2)cc1 (stereo not given),i,i
COc1cccc2cc(C(=O)NCCc3csc(-c4ccc(F)cc4)n3)oc12,i,i
CCOc1ccc(S(=O)(=O)N2CCCC(C)C2)c2ccccc12 (stereo not given),nt,i
COc1ccccc1Cc1noc(C2CN(Cc3ccc(C(F)(F)F)cc3)C2)n1,i,nt
COc1ccc(S(=O)(=O)NCC(O)(c2ccccc2)C(F)(F)F)cc1Cl (stereo not given),i,+
CCCC(=O)NCCOc1ccc2nnc(-c3cccc(OC)c3)n2n1,i,i
Cc1onc(-c2ccccc2Cl)c1C(=O)N1CCN(Cc2nnnn2-c2ccc(F)c(F)c2)CC1,i,+
Cn1cccc1C(CNC(=O)C1CCN(S(C)(=O)=O)CC1)N1CCCC1 (stereo not given),i,+
COc1ccc(CC(=O)Nc2ccc3c(c2)N(C(=O)C2CCCC2)CC3)cc1,i,nt
SMILES,GIRK2 activator,GluA2 TARP mod
COc1ccc(C(=O)Cn2nc(-c3cccc(Br)c3)ccc2=O)cc1,i,i
Cc1cc(N(C)C)nc(NCCNS(=O)(=O)c2cccnc2)n1,i,i
COc1cccc2cc(C(=O)Nc3nnc(-c4cc(C)n(C)n4)o3)oc12,i,+
CCOc1cn(-c2ccc(F)cc2)nc1C(=O)NC1CCCCC1C (stereo not given),i,+
COc1ncccc1C(=O)Nc1onc2c1CSC2,i,+
COc1ccc(S(=O)(=O)Nc2ccc3c(c2)N(C(=O)c2ccco2)CC3)cc1OC,i,i
O=C(Nc1cccnc1)C1CCN(c2ccc(-c3ccc(Cl)cc3)nn2)CC1,i,+
CCN1CCN(c2nc3c(c(=O)n(C)c(=O)n3C)n2CC(O)COc2ccccc2)CC1 (stereo not given),nt,i
CCOC(=O)c1c(NC(=O)c2ccn(C)n2)sc2c1CCN(C(C)=O)C2,i,+
CCOc1ccc(CCNc2nccn(-c3cc(C)cc(C)c3)c2=O)cc1OCC,nt,i
CN1C(=O)Cc2cc(NC(=O)c3ccno3)ccc21,i,+
COc1ccc(CN2C(=O)C3(OCCCO3)c3ccccc32)cc1OC,nt,i
COc1ccc(Cl)cc1NC(=O)N(Cc1ccccn1)Cc1ccco1,i,nt
Cc1ccc(C(CNC(=O)Cc2cccc3ccccc23)N(C)C)cc1 (stereo not given),i,+
CCOc1ccccc1C(=O)N1CCN(c2ncnc3c2nnn3-c2ccc(F)cc2)CC1,i,i
CCc1ccc(Oc2cc(N3CCC(C(=O)NCc4ccc(SC)cc4)CC3)ncn2)cc1,i,i
CS(=O)(=O)N1CCC(C(=O)Nc2cc(-c3cccs3)nn2CCO)CC1,i,i
Cc1ccc2nc3c(cc(C(=O)NCCN4CCOCC4)n3C)c(=O)n2c1,i,i
O=C(Nc1ccc2sccc2c1)c1ccno1,i,+
Cc1ccc([N+](=O)[O-])cc1NC(=O)C(=O)NC(C)(C)CO,nt,i
